Compound activity: PubChem, NMMLSC
In the library only some 0.89% were active in any assay of this set; here they are far more common.
CIT2 TOR yeast = yeast TOR pathway CIT2-GFP modulation | S. cerevisiae CIT2-GFP strain, flow cytometry, 3 h; 100 means same as DMSO wells | GFP response vs DMSO, % at 10 µM | actives 0.065% (n = 320,000) | AID 2029;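 active = GFP response relative to DMSO above a set limit, near the screen mean plus 3 SD, cut at about 150% in these data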;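 note: ratio of well median GFP fluorescence to mean of DMSO wells on the plate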
LAP4-GFP MLPCN = yeast TOR pathway LAP4-GFP modulation. S. cerevisiae LAP4-GFP multiplex, flow cytometry GFP, 3 h; median GFP as percent of DMSO wells. GFP response vs DMSO, % at 10 µM. actives 0.34% (n = 320,000). AID 2023;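 active = GFP response vs DMSO above a set limit, about the screen mean plus 3 SD, cut at about 150% in these data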
AGP1 TOR yeast = alters AGP1-GFP fluorescence in TOR pathway yeast screen. S. cerevisiae AGP1-GFP multiplex flow cytometry, 3 h; GFP as percent of DMSO wells. GFP response vs DMSO, % at 10 µM. actives 0.02% (n = 320,000). AID 2066;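 active = GFP response relative to DMSO above a set limit, near screen average plus 3 SD, cut at about 150% in these data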;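 note: median GFP channel fluorescence of the gated AGP1 strain per well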
RPL19A TOR yeast = alters RPL19A-GFP fluorescence in TOR pathway yeast screen | S. cerevisiae RPL19A-GFP strain, flow cytometry, 3 h; stronger effect = lower value | percent response vs DMSO, % at 10 µM | actives 0.3% (n = 330,000) | AID 2025;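 active = percent response vs DMSO below 50%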;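 note: median channel GFP fluorescence of the barcoded RPL19A-GFP strain; ratio of sample median GFP to plate DMSO average so 100% = DMSO; lower means less RPL19A-GFP as with rapamycin TOR inhibition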
MEP2 TOR yeast = alters MEP2-GFP fluorescence in TOR pathway yeast screen. actives 0.51% (n = 330,000). S. cerevisiae MEP2-GFP strain, flow cytometry GFP, 3 h; 100% = DMSO control level. GFP response vs DMSO, % at 10 µM;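 active = GFP response versus DMSO above a set limit, roughly screen mean plus 3 SD, cut at about 180% in these data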;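 note: median GFP fluorescence of the barcode-gated MEP2-GFP cells per well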
LAP4-GFP pick2 = second confirmation of modulators of TOR reporter LAP4-GFP in yeast; shares compounds with LAP4-GFP MLPCN; S. cerevisiae LAP4-GFP strain, flow cytometry GFP, 3 h; GFP response vs DMSO, % at 10 µM; actives 20% (n = 590); AID 2621;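 active = GFP signal as percent of the solvent control above about 150%, meaning raised reporter expression, limit read from the data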;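 note: ratio of well median GFP fluorescence to plate DMSO mean so 100% = DMSO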
MEP2 cherry2 = yeast MEP2-GFP modulation, second cherry pick; shares compounds with LAP4-GFP MLPCN; S. cerevisiae MEP2-GFP strain, flow cytometry GFP, 3 h; GFP response vs DMSO, % at 10 µM; actives 10% (n = 590);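 active = GFP signal above 150% of the solvent control wells, that is a rise of more than half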;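 note: median channel GFP fluorescence of all gated yeast cells per well; ratio of median GFP to plate DMSO average so 100% = DMSO level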
RPL19A GFP CP2 = second confirmation of modulators of TOR reporter RPL19A-GFP in yeast | shares compounds with LAP4-GFP MLPCN | S. cerevisiae RPL19A-GFP strain, flow cytometry GFP, 3 h; stronger effect = lower value; 100% means same as DMSO wells | GFP response vs DMSO, % at 10 µM | actives 3% (n = 590);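 active = under 65% GFP response relative to DMSO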;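 note: median GFP channel fluorescence per well over the all cells gate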
CIT2 GFP CP2 = yeast CIT2-GFP TOR reporter modulation, second cherry pick | shares compounds with LAP4-GFP MLPCN | S. cerevisiae CIT2-GFP strain, flow cytometry GFP, 3 h; DMSO control wells read 100% | GFP response vs DMSO, % at 10 µM | actives 8% (n = 590) | AID 2624;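 active = GFP response vs DMSO above about 150%, limit read from the data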;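 note: median green fluorescence per well over all gated yeast cells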
AGP1-GFP pick2 = reconfirmed modulator of AGP1-GFP TOR reporter in yeast. S. cerevisiae AGP1-GFP strain, flow cytometry GFP, 3 h. percent response vs DMSO, % at 10 µM. shares compounds with LAP4-GFP MLPCN. 590 tested, under 10 active;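 active = over 150 percent of DMSO response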;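 note: median GFP channel fluorescence over all cells without mother daughter split; sample median GFP divided by mean DMSO control so 100% equals DMSO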
s288c autofluor = counter-screen for compound autofluorescence in yeast s288c cells; S. cerevisiae s288c, 520 nm autofluorescence, flow cytometry, 3 h; stronger effect = higher value; zero means same as solvent-only cells; AID 2757; 610 tested, under 10 active; fluorescence change (kMESF span) at 33 µM; shares compounds with LAP4-GFP MLPCN;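 active = fluorescence span over the dose series, or activity score, above about 33, limit read from the data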
* marks the source's active call; other numbers are inactive results; x = not tested or not shown.

SMILES	CIT2 TOR yeast	LAP4-GFP MLPCN	AGP1 TOR yeast	RPL19A TOR yeast	MEP2 TOR yeast	LAP4-GFP pick2	MEP2 cherry2	RPL19A GFP CP2	CIT2 GFP CP2	AGP1-GFP pick2	others
O=C1C=CC(=O)N1c1cccc(-c2ccccc2)c1	60.7	206.3*	77.4	64.7	97.8	x	x	x	x	x	s288c autofluor=1.82
CC(=O)c1cc2c(cc1NS(=O)(=O)c1ccccc1C)OCO2	96.9	91.9	92.2	99.1	100.8	x	x	x	x	x
O=C(C1=C(O)C(=O)N(CCN2CCOCC2)C1c1cccc(Br)c1)c1cc2ccccc2o1 (stereo unspecified)	86.3	103.3	98.3	96.5	101.5	x	x	x	x	x
COc1cc(/C=C2/C(=O)c3cccc([N+](=O)[O-])c3C2=O)c(Br)cc1O	92.8	108.7	86.5	95.9	82.2	135.6	116.5	109.3	116.5	103.8	s288c autofluor=0.1
CCCN(CCC)c1nc(C#N)nc(N(CCC)CCC)n1	87.1	89.8	74.9	50.8	131.1	102.9	101.5	99.2	107.4	102.0
Nc1nc(NCc2ccco2)nc(Nc2ccccc2)c1[N+](=O)[O-]	100.6	93.6	100.2	97.5	96.3	x	x	x	x	x
OCCC#Cc1c(-c2ccsc2)sc2ccccc12	95.5	159.2*	87.6	86.1	98.6	108.2	118.8	89.9	104.3	99.0
Cn1cccc1C(=O)C(=O)Nc1ccc(Cl)cc1	79.3	102.9	87.9	90.1	90.1	x	x	x	x	x
O=C(Nc1ccc2c(c1)OCCO2)c1ccc(Cl)c([N+](=O)[O-])c1	76.4	157.7*	91.5	90.9	86.2	105.2	103.1	96.8	93.2	96.7
Cc1nc(C)c(CCNC(=O)c2ccc(C(F)(F)F)cc2)s1	87.1	105.2	96.8	94.8	94.9	x	x	x	x	x
COc1cccc2sc(Nc3nc(-c4ccccn4)cs3)nc12	72.8	168.7*	87.2	66.2	100.5	x	x	x	x	x	s288c autofluor=0.81
O=C(CCC(=O)Nc1ccccc1)NCCO	97.4	101.5	98.8	100.0	102.1	x	x	x	x	x
C#CCOCCOCCOCCNc1nc(N2CCN(C(=O)CCCCCCCCCCNC(=O)[C@@H](CCC(=O)O)n3cc(CCCCCN)nn3)CC2)nc(N2CCN(C(=O)CCCCCCCCCCNC(=O)[C@H](CCCCN)n3cc(C[C@@H](C)CC)nn3)CC2)n1	87.5	198.4*	91.2	74.2	94.2	124.2	176.4*	88.6	119.6	118.1	s288c autofluor=0.1
COC(=O)Cc1c(C)c2ccc(OCC(C)=O)c(C)c2oc1=O	77.3	85.9	86.3	95.3	89.0	x	x	x	x	x
CN(C)c1ccc(NC(=O)Nc2ccc3c(c2)nnn3C)cc1	107.4	88.2	97.4	104.9	99.0	x	x	x	x	x
CN(C)/C=C/C(=O)c1ccc(-c2ccc(Cl)cc2Cl)o1	85.5	82.9	21.3	58.1	159.6	158.7*	148.1	113.0	153.8*	87.0	s288c autofluor=0.8
Cc1cccc(NC(=O)c2nc[nH]c2C(=O)N[C@@H](C)C(=O)OC(C)(C)C)c1	76.6	160.3*	78.5	97.1	90.5	109.6	98.2	93.5	91.6	94.8
COc1ccc2[nH]c(C(=O)O)c(CCN3C(=O)c4cccc([N+](=O)[O-])c4C3=O)c2c1	91.6	97.5	31.7	64.1	150.7	99.2	104.8	101.0	101.5	101.2
Cc1cc(-c2cc(C(=O)NCc3ccccc3)on2)nc(S(C)(=O)=O)n1	88.1	102.7	97.1	95.1	98.0	101.9	98.2	100.7	100.7	99.3
CC(C)c1ccc(C2c3[nH]c4ccccc4c3C[C@H]3C(=O)N(c4ccccc4C(=O)N4CCC(C(=O)O)CC4)C(=O)N23)cc1 (stereo partly specified)	96.9	109.4	109.0	103.8	107.5	x	x	x	x	x
Oc1ccc2ccccc2c1/C=N/Nc1nnc(-c2ncc[nH]2)c2ccccc12	110.7	277.2*	72.3	92.2	194.5*	x	x	x	x	x	s288c autofluor=40.4*
COC(=O)c1cccc(NC(=O)CCN2C(=O)C3CC=CCC3C2=O)c1 (stereo unspecified)	102.6	101.0	105.1	105.3	101.1	x	x	x	x	x
CC(=O)c1ccc(N2CCN(S(=O)(=O)c3ccc4c(c3)CC(C)N4C(=O)C3CC3)CC2)cc1 (stereo unspecified)	102.0	108.8	113.9	101.8	109.3	x	x	x	x	x
O=S(=O)(/N=C(/c1ccccc1)N1CCOCC1)c1ccc(Br)cc1	98.9	98.7	99.6	101.8	93.2	x	x	x	x	x
Cc1ccc(CNS(=O)(=O)c2cc(F)ccc2CN2C(=O)c3cccnc3C2=O)o1	108.6	90.8	98.9	95.5	93.2	x	x	x	x	x
SMILES	CIT2 TOR yeast	LAP4-GFP MLPCN	AGP1 TOR yeast	RPL19A TOR yeast	MEP2 TOR yeast	LAP4-GFP pick2	MEP2 cherry2	RPL19A GFP CP2	CIT2 GFP CP2	AGP1-GFP pick2	others
NC(=O)CSc1oc(-c2ccco2)nc1S(=O)(=O)c1ccccc1	100.9	96.5	101.6	107.6	92.9	x	x	x	x	x
O=C(N[C@@H](Cc1ccccc1)C(=O)N[C@@H](Cc1ccccc1)C(=O)O)OCc1ccccc1	100.6	98.9	106.7	105.3	106.4	x	x	x	x	x
CC(OC(=O)c1ccco1)C(=O)Nc1nc(-c2ccccc2)cs1 (stereo unspecified)	64.1	176.9*	100.7	77.9	93.9	120.2	94.3	98.2	102.9	98.8	s288c autofluor=0
Cc1c(OCC(F)(F)F)ccnc1CS(=O)c1nc2ccccc2[nH]1 (stereo unspecified)	79.1	158.2*	85.4	101.2	93.7	122.1	106.5	99.0	105.2	100.8
O=C(Nc1cccc(-c2csc(Nc3ccccc3)n2)c1)c1ccccc1	90.3	153.4*	81.8	98.4	97.9	108.7	103.2	97.1	91.6	93.3	s288c autofluor=0.1
CSc1nc(C)cc(-c2cc(C(=O)Nc3ccccc3)on2)n1	92.6	113.1	87.3	96.1	88.8	105.8	114.8	101.9	99.5	96.9
COc1cc(C(=O)NNC(=O)CNC(=O)c2ccc(Br)o2)cc(OC)c1OC	88.1	71.0	89.5	105.3	103.4	x	x	x	x	x
Cc1nn2c(NCc3ccccn3)cc(C(C)C)nc2c1-c1ccccc1	63.7	126.7	69.9	94.0	96.3	x	x	x	x	x
